RAM inhibit: yeast RAM network inhibition | S. cerevisiae dse1pr::URA3 reporter, 5-FOA growth OD615, 2 d; analog-sensitive cbk1-as2 kinase mutant strain | 190,000 tested, 1.8% active | AID 868 | inhibition, % at 50 µM;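 active = inhibition above a set limit, 3 SD over mean compound inhibition, cut at about 8.4% in these data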;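 note: 0% = DMSO-only wells with no growth and 100% = 10 µM 1-NA-PP1 full growth; inhibition rescues growth on 5-FOA so higher OD means more RAM inhibition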
CHOP inh: blocks CHOP induction under ER stress | CHO-K1 CHOP-promoter luciferase, tunicamycin-induced, 15-18 h | inhibition, % at 10 µM | 220,000 tested, 3.8% active | AID 2732;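 active = compounds that reduced the stress-induced luciferase reporter signal by more than about 70% of percent inhibition, limit read from the data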;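 note: 0% = tunicamycin plus vehicle and 100% = wells without tunicamycin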
Lmaj promast: inhibitors of Leishmania major promastigote growth; 200,000 tested, 9% active; Leishmania major promastigotes, resazurin fluorescence viability; inhibition, % at 10 µM; AID 1063; in the data active = inhibition above about 50%;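 note: promastigotes grown with compound for 44 hours at 28 °C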
WT yeast gro inh: growth inhibition of WT yeast, mitochondrial fusion screen; 190,000 tested, 2.1% active; AID 1362; mitochondrial fusion phenotypic screen, WT strain; inhibition, % at 10 µM; in the data active = inhibition above about 58%; tested in S. cerevisiae
The depositor's hits bear a star; nt = no result given. An excerpt weighted towards active compounds, which were near 13% of everything screened.

SMILES | RAM inhibit | CHOP inh | Lmaj promast | WT yeast gro inh
O=C(COc1ccccc1)Nc1nnc(-c2ccc(Cl)s2)o1 | 4 | -7 | -1 | 57
COc1cccc(CNC(=O)CCC2CCCN(Cc3cc4ccccc4o3)C2)c1 (stereo unspecified) | 3 | -5 | 80* | 0
c1ccc2c(c1)[nH]c1c(NCC3CCCO3)ncnc12 (stereo unspecified) | -1 | 20 | 86* | -5
Cc1ccc(NC(=O)c2ccc([N+](=O)[O-])o2)cc1S(=O)(=O)N1CCOCC1 | 3 | -130 | 99* | 1
CCCC(CCC)C(=O)Nc1ccc2c(c1)N(C(=O)CCN1CCN(C)CC1)c1ccccc1CC2 | 1 | -7 | -1 | 7
CCn1c(SCC(=O)N(C)c2c(N)n(Cc3ccccc3)c(=O)[nH]c2=O)nc2ccccc21 | nt | 13 | nt | nt
CCOc1ccc(N2CC(C(=O)Nc3c(C)n(C)n(-c4ccccc4)c3=O)CC2=O)cc1 (stereo unspecified) | 0 | 2 | -5 | 4
Cc1nn(-c2ccccc2)c(Cl)c1/C=N/NS(=O)(=O)c1ccc(Br)cc1 | 3 | -3 | -5 | 58*
COc1ccccc1NC(=S)NCc1cccnc1 | 2 | 22 | 68* | -7
OC(COc1ccccc1)CN1CCN(Cc2ccc3c(c2)OCO3)CC1 (stereo unspecified) | 1 | 12 | 85* | -7
O=C(Nc1nccs1)c1ccc(-c2ccc(Cl)cc2Cl)o1 | 9.5* | 44 | 4 | 31
O=C(NC1CCCCC1)C(c1ccc(Cl)cc1)N(C(=O)c1ccccn1)c1cccnc1 (stereo unspecified) | 3 | 4 | -1 | -14
CCNC(=O)c1ccc(C2SCC(=O)N2CCc2ccccc2)cc1 (stereo unspecified) | 1 | -17 | -2 | -3
Cc1cc(C)c2nc(NNC(=O)c3ccc(S(=O)(=O)N4CCCC(C)C4)cc3)sc2c1 (stereo unspecified) | 5 | 26 | 98* | 4
Cc1ccc(C(=O)N/N=C\c2ccc([N+](=O)[O-])s2)cn1 | -1 | 3 | 100* | -4
CC1(C)CCC2=C(O1)c1ccccc1C(=O)C2=O | nt | 4 | nt | nt
CC(C)Oc1ccccc1OCCCOc1cccc2cccnc12 | 2 | -1 | 23 | 81*
CCCCNC(=O)CNC(=S)N(CCCN1CCOCC1)Cc1cccs1 | 1 | -9 | -4 | 4
Fc1ccc(Nc2ccc3ccccc3n2)c(F)c1 | 0 | 51 | 26 | 39
COC(=O)c1cccc(C23CC4(C2)[C@H](CN(Cc2cccnc2)[C@@H]4c2ccccc2)C3c2ccc(C(F)(F)F)cc2)c1 (stereo partly specified) | nt | -1 | nt | nt
N#C/C(=C\c1c[nH]c2ccccc12)C(N)=O | nt | -11 | nt | nt
O=C(NCc1ccc2c(c1)OCO2)Nc1cccc2ccccc12 | nt | 86* | nt | nt
CCCn1nc(NC(=O)C2CCCO2)c2cc3cccc(C)c3nc21 (stereo unspecified) | nt | 23 | nt | nt
COc1ccc(CN(C(=S)Nc2ccccc2)C2CC(=O)N(c3ccc(F)cc3)C2=O)cc1 (stereo unspecified) | 4 | 8 | 91* | 16
COc1cc(OC)c(OC)cc1/C=N/Nc1nc2ccccc2[nH]1 | nt | -9 | nt | nt
SMILES | RAM inhibit | CHOP inh | Lmaj promast | WT yeast gro inh
Cc1cccc2cc(CN(Cc3ccco3)C(c3nnnn3CCc3ccccc3)C(C)C)c(=O)[nH]c12 (stereo unspecified) | 6 | 53 | 87* | 25
COc1cc(C2SCC(=O)N2c2nnc(C34CC5CC(CC(C5)C3)C4)s2)cc(OC)c1OC (stereo unspecified) | 4 | 40 | 1 | -3
CCN1CCN(CCCN(Cc2ccco2)C(=S)Nc2cc(Cl)ccc2C)CC1 | 1 | 21 | 72* | -1
CC(C)CN1C(=O)C(=Nc2cccnc2)c2ccccc21 | 1 | 42 | 82* | 8
Cc1nc2ncnn2c(C)c1C/C=C/c1ccccc1 | 0 | 22 | -11 | -24
O=C(O)CCC(=O)Nc1ccccc1C(=O)NCCc1ccccc1 | 1 | 3 | 56* | -14
Cc1ccc2c(c1)C(c1ccncc1)=NNC(c1ccc(C(C)C)cc1)=N2 | 2 | 98* | 20 | -11
C/C(=N\NC(=O)c1ccc(=O)[nH]n1)c1cccnc1 | 0 | -6 | 30 | -2
c1ccc2c(c1)oc1c(NCCCN3CCOCC3)ncnc12 | 2 | 2 | 96* | -9
CC1=C(C)CC(C(=O)Nc2ccc(C(=O)N3CCOCC3)cc2)C(C(=O)O)C1 (stereo unspecified) | 1 | 0 | -3 | 4

Bioassay records: PubChem BioAssay, several laboratories
